M1 PAM – human M1 muscarinic receptor positive allosteric modulators, primary screen, CHO-K1 cells, Fluo-8 calcium fluorescence, 1536-well; Muscarinic acetylcholine receptor M1 (Homo sapiens), P11229; CHO-K1 hM1, ACh EC20; 0% = ACh EC20, 100% = maximal ACh; activation, % at 3 µM; actives 0.088% (n = 360,000); AID 588819, 2011; in the data active means activation above about 19%, passing the limit was not always enough
Target sequence (P11229 whole entry, looked up): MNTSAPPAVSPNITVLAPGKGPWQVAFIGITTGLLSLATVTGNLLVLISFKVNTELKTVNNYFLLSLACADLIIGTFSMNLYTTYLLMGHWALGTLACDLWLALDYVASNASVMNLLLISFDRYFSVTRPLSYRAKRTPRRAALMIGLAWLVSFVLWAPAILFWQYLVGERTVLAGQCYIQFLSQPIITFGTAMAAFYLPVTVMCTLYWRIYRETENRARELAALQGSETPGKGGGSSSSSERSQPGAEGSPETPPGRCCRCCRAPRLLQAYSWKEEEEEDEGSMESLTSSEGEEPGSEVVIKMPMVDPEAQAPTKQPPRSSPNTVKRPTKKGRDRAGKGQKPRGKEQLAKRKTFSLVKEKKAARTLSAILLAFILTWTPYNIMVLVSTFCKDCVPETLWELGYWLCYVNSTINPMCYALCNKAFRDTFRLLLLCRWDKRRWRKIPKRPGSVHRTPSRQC
CHRM1 agonist – human M1 muscarinic receptor agonists, primary screen, Fluo-8 calcium fluorescence, CHO-K1 cells, HTS | CHO-K1 hM1, agonist mode; 0% DMSO, 100% acetylcholine EC100 | Muscarinic acetylcholine receptor M1 (Homo sapiens), P11229 | activation, % at 3 µM | actives 0.33% (n = 360,000) | AID 588814, 2011;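 active means activation above the run's mean compound activation plus 3 SD, cut at about 16% in these data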;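 further: peak over basal fluorescence ratio within a 140 s kinetic read after compound addition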
CHO-K1 Ca antag – nonselective inhibitor or artifact in parental CHO-K1 cells. inhibition, % at 3 µM. ATP-induced calcium, Fluo-8 fluorescence. AID 602250. actives 0.6% (n = 360,000);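 active means inhibition above a per-plate cutoff, the plate's mean sample inhibition plus 3 SD, cut at about 24% in these data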;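 further: 0% = DMSO plus EC80 ATP and 100% = DMSO alone without ATP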
M1 antag – human M1 muscarinic receptor antagonists, primary screen, CHO-K1 cells, Fluo-8 calcium fluorescence, 1536-well | Muscarinic acetylcholine receptor M1 (Homo sapiens), P11229 | inhibition, % at 3 µM | CHO-K1 hM1, ACh EC80 antagonist | AID 588852, 2011 | actives 1.3% (n = 360,000);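 active means percent inhibition above its own plate's cutoff, namely the mean of that plate's compound wells plus 3 SD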;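 further: peak over basal fluorescence ratio during 140 s after agonist addition; 0% = ACh EC80 plus DMSO and 100% = DMSO alone without agonist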
M1 ag parental – counter-screen for M1 agonists: effect in parental CHO-K1 cells; activation, % at 3 µM; AID 602248, 2012; Fluo-8 calcium fluorescence; scaled to maximal ATP response, vehicle zero; actives 0.48% (n = 360,000); in the data active means activation above about 15%;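 further: untransfected CHO-K1 host cells lacking M1 receptor as counterscreen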
CHO-K1 Ca PAM – nonselective calcium activators in parental CHO-K1 cells, primary screen, counter-screen for M1 PAM project, cell-based, Fluo-8 calcium fluorescence, full deck, 1536-well; ATP EC20; 0% at ATP EC20, 100% at ATP max; activation, % at 3 µM; actives 0.02% (n = 360,000); AID 602247, 2012;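 active means activation above the run cutoff, the mean activation of all test compounds plus 3 SD, cut at about 40% in these data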;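 further: peak over basal fluorescence ratio in a 140 s read after ATP addition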
* marks the source's active call; other numbers are inactive results; ! = a repeat was not active. Hits are enriched below; roughly 2.4% of the tested compounds scored in any of these assays.

What do the screens show for `N=Nc1c(O)n(CC(=O)Nc2ccccc2)c2ccccc12`?
M1 PAM: 10.2; CHRM1 agonist: -1.4; CHO-K1 Ca antag: -15.1; M1 antag: -15.5; M1 ag parental: 0.8; CHO-K1 Ca PAM: 19.6

Results for CC(C)(C)OC(=O)C[C@@H]1C/C=C\C[C@H](CC(=O)N(CCO)Cc2ccccc2)C(=O)N[C@H](Cc2ccccc2)COC1=O ?
M1 PAM: -4.4; CHRM1 agonist: -4.0; CHO-K1 Ca antag: -9.2; M1 antag: 4.1; M1 ag parental: 4.2; CHO-K1 Ca PAM: -7.7

Results for CC1CN(C)C(C)CC1OC(=O)C(c1ccccc1)c1ccccc1 (stereo not drawn) ?
M1 PAM: -27.0; CHRM1 agonist: -7.8; CHO-K1 Ca antag: -11.9; M1 antag: 97.4*; M1 ag parental: 1.1; CHO-K1 Ca PAM: 18.4

Results for O=C(NCc1cccc(F)c1)c1cccc2c1C(=O)c1ccc(N3CCCC3)cc1S2(=O)=O ?
M1 PAM: -18.0; CHRM1 agonist: 26.6*; CHO-K1 Ca antag: -7.3; M1 antag: 33.0*; M1 ag parental: 13.2; CHO-K1 Ca PAM: 13.1

Results for Cc1ccc(S(=O)(=O)NCc2ccccc2)cc1C(=O)NCc1ccncc1 ?
M1 PAM: 10.7; CHRM1 agonist: -1.6; CHO-K1 Ca antag: -0.6; M1 antag: -13.5; M1 ag parental: 0.0; CHO-K1 Ca PAM: 20.0

What do the screens show for `CC(C)C(=O)Nc1ccc2c(c1)nc(CCN1CCN(c3ccccc3)CC1)n2C`?
M1 PAM: -19.4; CHRM1 agonist: -8.3; CHO-K1 Ca antag: 10.6; M1 antag: 44.5*; M1 ag parental: 0.3; CHO-K1 Ca PAM: -15.9

What do the screens show for `CCCn1c(C(C)NC(=O)c2ccccc2)n[nH]c1=S` (stereo not drawn)?
M1 PAM: 5.5; CHRM1 agonist: -2.1; CHO-K1 Ca antag: -0.2; M1 antag: -10.6; M1 ag parental: 17.0*; CHO-K1 Ca PAM: 11.6

What do the screens show for `COc1cccc(CN(C)C(=O)c2cc(-c3ccc(OC)c(OC)c3)nc3ccccc23)c1`?
M1 PAM: -2.7; CHRM1 agonist: -2.0; CHO-K1 Ca antag: 15.1; M1 antag: 28.6; M1 ag parental: 4.9; CHO-K1 Ca PAM: -3.8

What do the screens show for `COc1ccc(S(=O)(=O)N2CCCCC2)cc1NC(=O)CN(C)C1CCCCC1`?
M1 PAM: 7.6; CHRM1 agonist: -7.0; CHO-K1 Ca antag: -13.3; M1 antag: -16.4; M1 ag parental: 3.2; CHO-K1 Ca PAM: 19.5

Results for COc1ccc(Cl)cc1NC(=O)NC(C)c1ccncc1 (stereo not drawn) ?
M1 PAM: 9.7; CHRM1 agonist: -4.7; CHO-K1 Ca antag: 28.5*; M1 antag: -2.2; M1 ag parental: -0.3; CHO-K1 Ca PAM: -6.8

Results for COc1cccc(N2CCN(C(=O)c3cccc(NC4=NC5CS(=O)(=O)CC5S4)c3)CC2)c1 (stereo not drawn) ?
M1 PAM: -2.6; CHRM1 agonist: -2.4; CHO-K1 Ca antag: 24.4*; M1 antag: -6.0; M1 ag parental: 4.8; CHO-K1 Ca PAM: -5.8

What do the screens show for `CCOc1cc(/C=C/C(=O)Nc2ccc(C(=O)NCCN(CC)CC)cc2)ccc1OCC(C)C`?
M1 PAM: -22.0; CHRM1 agonist: -5.5; CHO-K1 Ca antag: -18.1; M1 antag: 63.9*; M1 ag parental: 0.1; CHO-K1 Ca PAM: 13.8

What do the screens show for `CN(CCO)C(=O)C1CCN(c2ncc(C(F)(F)F)cc2Cl)CC1`?
M1 PAM: -0.3; CHRM1 agonist: -5.1; CHO-K1 Ca antag: -7.5; M1 antag: 4.1; M1 ag parental: 3.5; CHO-K1 Ca PAM: 23.0

How did COc1cc(CN2CCC(n3nccc3NC(=O)c3ccccc3OC)CC2)ccc1F do in these assays?
M1 PAM: 3.9; CHRM1 agonist: -4.9; CHO-K1 Ca antag: -13.7; M1 antag: -17.3; M1 ag parental: 4.2; CHO-K1 Ca PAM: 10.0

What do the screens show for `C/C(=N\NC(=O)c1nnn(-c2nonc2N)c1-c1ccc(Cl)c(Cl)c1)c1ccncc1`?
M1 PAM: 0.8; CHRM1 agonist: -3.5; CHO-K1 Ca antag: 9.2; M1 antag: 0.4; M1 ag parental: 1.5; CHO-K1 Ca PAM: 8.9

What do the screens show for `O=C(NC1CCCC1)c1noc2c1CCCCC2`?
M1 PAM: -19.4; CHRM1 agonist: -3.6; CHO-K1 Ca antag: -4.7; M1 antag: 37.5*; M1 ag parental: -0.4; CHO-K1 Ca PAM: 10.9

How did NS(=O)(=O)c1ccc(NC(=S)Nc2ccc(C(=O)N3CCCCC3)cc2)cc1 do in these assays?
M1 PAM: -6.6; CHRM1 agonist: -2.9; CHO-K1 Ca antag: 10.0; M1 antag: 10.2; M1 ag parental: 15.8*; CHO-K1 Ca PAM: 17.1

Results for CCN(CC)C(=O)CSc1nsc(SCC(=O)N(CC)CC)c1C#N ?
M1 PAM: -5.7; CHRM1 agonist: -3.2; CHO-K1 Ca antag: 26.3*; M1 antag: 14.8; M1 ag parental: -0.1; CHO-K1 Ca PAM: -9.2

Results for O=C(Nc1ccc(Br)c(Cl)c1)c1ccco1 ?
M1 PAM: 1.9; CHRM1 agonist: -5.3; CHO-K1 Ca antag: -1.5; M1 antag: -5.1; M1 ag parental: 0.9; CHO-K1 Ca PAM: 16.3

How did C=C1C(C(=O)Nc2ccc(OC)cc2)C1C(=O)Nc1ccc(OC)cc1 (stereo not drawn) do in these assays?
M1 PAM: -4.1; CHRM1 agonist: -2.6; CHO-K1 Ca antag: 1.2; M1 antag: 25.1*; M1 ag parental: 0.0; CHO-K1 Ca PAM: -13.3

How did COc1cc(/C=N/NS(=O)(=O)c2ccccc2)c(OC)c(OC)c1 do in these assays?
M1 PAM: 7.4; CHRM1 agonist: -3.8; CHO-K1 Ca antag: -3.6; M1 antag: -13.1; M1 ag parental: 16.3*; CHO-K1 Ca PAM: 11.2

How did O=C1c2[nH]nc(-c3ccccc3O)c2C(c2cccc(Cl)c2)N1Cc1ccco1 (stereo not drawn) do in these assays?
M1 PAM: 8.9; CHRM1 agonist: -2.5; CHO-K1 Ca antag: 23.8*; M1 antag: 3.9; M1 ag parental: 0.1; CHO-K1 Ca PAM: -8.9

What do the screens show for `O=C(NCCC(=O)N1CCN(c2ccccc2O)CC1)c1ccc(Br)cc1`?
M1 PAM: 22.4*; CHRM1 agonist: 1.3; CHO-K1 Ca antag: -5.6; M1 antag: -34.7; M1 ag parental: 0.7; CHO-K1 Ca PAM: 9.6

How did COc1ccccc1C(=O)NC(=O)COC(=O)c1nc2nc(C)cc(C)n2n1 do in these assays?
M1 PAM: 1.4; CHRM1 agonist: -1.0; CHO-K1 Ca antag: 4.2; M1 antag: 0.4; M1 ag parental: 0.4; CHO-K1 Ca PAM: -15.2

How did CCOC(=O)c1c(NC(=O)CN2C(=O)C(=O)N(CC(C)C)C2=O)sc(C)c1CC do in these assays?
M1 PAM: 10.1; CHRM1 agonist: -2.8; CHO-K1 Ca antag: -8.3; M1 antag: -12.8; M1 ag parental: 0.9; CHO-K1 Ca PAM: 22.7

Compound activity (PubChem BioAssay)
